This passage reports outcome results from PubChem BioAssay AID588651 (The Scripps Research Institute Molecular Screening Center, 2011).

SMILES strings stand for the structures. The source made the active and inactive calls. Cut-off read from the data, not from the text of the source: active = inhibition above about 65%; inactive = the rest.

In this assay the test system is Antitargets. Kind of assay: Fam108b inhibitors and proteome off-target selectivity – biochemical, gel-based ABPP, recombinant soluble Fam108b, HTS hits, complex proteome, late-stage follow-up (AID 588651).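 Note: Fam108b spiked into mouse brain membrane proteome; tested at 20 µM.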 Particulars: FP-rhodamine labeling in proteome.
Regarding `NC(Cc1cc(O)c(O)cc1O)C(=O)O` (stereo not drawn), the result was inactive.

With `Cc1ccccc1N1C(=O)/C(=C/c2ccco2)C(=O)NC1=S`, the result was inactive.

For `C[n+]1c(-c2ccccc2)c2cc(N)ccc2c2ccc(N)cc21`, the result was inactive.
